Active and inactive are the calls of the source.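 Rule for the calls, unless noted: active = NADPH fluorescence slope more negative than the mean of all samples by about 3 SD, 99.7% confidence; inactive = the rest.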

A short description of experiment [1]: inhibitors of TNFa-induced NFkB p65 translocation, primary screen, imaging, HUVEC, MLSMR starter and 10KST1 sets (AID 438;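 active = inhibition above 20% together with a positive visual image hit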;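 note: compound added about 3h40 before a 20 min TNFalpha stimulation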;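 for inhibition: signal is the nuclear over cytoplasmic p65 intensity ratio per well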). Particulars: HUVEC TNFa-induced p65 nuclear translocation; cell count: measured here: nuclei count (cytotoxicity indicator), at 2.08 µM; inhibition: at 2 µM, stronger effect = higher value, 0% TNFa-plus-vehicle, 100% no-TNFa wells.
Experiment [2] in a line: inhibitors of mutant huntingtin aggregation, primary screen, imaging, exon1htt(103Q)mCFP cells, high-content imaging (AID 483;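 active = visual image review flags a hit and inhibition of aggregation exceeds 20%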;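 note: compound exposure lasted 3 days before fixation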;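 for nuclei count: percent of the per-plate median nuclei count of sample wells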). Particulars: exon1htt(103Q)mCFP cell line, aggregate imaging, at 2 µM; inhibition of aggregation: stronger effect = higher value; nuclei count: measured here: cell count, toxicity.
Experiment [3] in a line: inhibitors of E-selectin induction by TNFa, primary screen, imaging, HUVEC, immunofluorescence, MLSMR starter and 10KST1 sets (AID 487;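 active = visually confirmed hit in the image check and inhibition above 20%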;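 for inhibition: signal is fraction of cell area covered by stained E-selectin grains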;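 for nuclei count: 100% = median nuclei count of all wells on the same plate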). The note with it: HUVEC TNFalpha-induced E-selectin immunofluorescence imaging, at 2 µM; inhibition: stronger effect = higher value; nuclei count: measured here: cell number, toxicity.
Experiment [4] concerns the target Voltage-gated potassium channel subunit beta-2 (Rattus norvegicus) (UniProt P62483). The experiment in a line: KvBeta enzyme negative modulators, primary screen, biochemical, NADPH fluorescence (AID 622;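 active = fluorescence slope higher than the sample average by over 3 SD, cut at about -0.22 in these data, passing the limit was not always enough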;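 note: slope of raw intensity against log time taken from 70 to 1610 s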). The note with it: recombinant KvBeta, 4-cyanobenzaldehyde reduction, at 10 µM, stronger effect = higher value.
Experiment [5] has the same target. The experiment in a line: KvBeta positive modulators, primary screen, biochemical, NADPH fluorescence (AID 623).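 Note: fluorescence intensity change per second fitted from 20 to 320 s.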 The note with it: Recombinant KvBeta, NADPH fluorescence decrease slope, 10 min; at 10 µM; stronger effect = lower value.
The target of experiment [6] is Alpha-2C adrenergic receptor (Homo sapiens) (UniProt P18825). As to the kind of experiment: modulators of alpha2C/GIRK thallium flux, primary screen, cell-based, HEK293 alpha2C/GIRK1/2 (AID 624;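 active = fluorescence slope after compound addition differing from the mean of all screened samples at 99.7% confidence, in either direction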;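 note: slope of fluorescence ratio to pre-addition baseline per second over 15 to 24 s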). The note with it: thallium flux BTC fluorescence, at 10 µM, actives lie on both sides.
A short description of experiment [7]: inhibitors of Sendai virus-induced IRF3 signaling, primary screen, TLR/RLR signaling modifier project, cell-based, Sendai virus stimulus, luciferase, 10K MLSCN set (AID 602276;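 active = inhibition at or above 50% at 10 µM; inactive = inhibition below 50%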;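 note: firefly luciferase from ISG56 promoter only with Renilla not read in this screen; 0% = Sendai virus plus DMSO and 100% = medium plus DMSO without virus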). Particulars: HEK293 RL24 IRF3 luciferase reporter, at 10 µM, stronger effect = higher value. (A reporter such as luciferase makes a cellular process visible.)
The nature of experiment [8]: inhibitors of poly I:C-induced TLR3 signaling, primary screen, cell-based, poly I:C stimulus, luciferase, 10K MLSCN set (AID 602277;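 active = inhibition of the reporter signal at or above 50%; inactive = inhibition below 50%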). Particulars: HEK293-TLR3 RL24 IRF3 luciferase reporter, at 10 µM, stronger effect = higher value.

Alpha-2C adrenergic receptor (Homo sapiens), sequence (P18825 whole entry, looked up): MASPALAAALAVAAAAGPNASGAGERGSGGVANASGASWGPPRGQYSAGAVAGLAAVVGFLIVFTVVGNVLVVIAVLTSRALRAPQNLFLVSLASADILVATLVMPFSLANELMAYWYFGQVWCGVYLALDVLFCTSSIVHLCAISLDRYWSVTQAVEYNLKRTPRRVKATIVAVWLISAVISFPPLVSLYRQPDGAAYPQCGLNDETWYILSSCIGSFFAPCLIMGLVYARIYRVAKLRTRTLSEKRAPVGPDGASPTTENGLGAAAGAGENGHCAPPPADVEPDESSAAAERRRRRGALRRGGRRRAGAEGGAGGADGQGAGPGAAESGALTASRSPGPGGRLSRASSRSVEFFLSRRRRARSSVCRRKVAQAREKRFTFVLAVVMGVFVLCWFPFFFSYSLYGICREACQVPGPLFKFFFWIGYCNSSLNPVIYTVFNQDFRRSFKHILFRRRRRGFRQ
Voltage-gated potassium channel subunit beta-2 (Rattus norvegicus), sequence (P62483 whole entry, looked up): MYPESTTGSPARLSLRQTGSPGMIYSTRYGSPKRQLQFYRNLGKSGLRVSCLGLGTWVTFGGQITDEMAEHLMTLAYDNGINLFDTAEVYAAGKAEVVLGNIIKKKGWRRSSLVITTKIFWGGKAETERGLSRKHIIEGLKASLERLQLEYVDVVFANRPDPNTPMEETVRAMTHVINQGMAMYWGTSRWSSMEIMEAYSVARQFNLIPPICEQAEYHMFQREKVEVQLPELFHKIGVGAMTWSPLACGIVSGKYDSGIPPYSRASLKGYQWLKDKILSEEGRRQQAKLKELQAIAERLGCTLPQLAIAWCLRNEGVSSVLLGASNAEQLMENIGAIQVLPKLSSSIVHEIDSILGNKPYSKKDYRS

With `Cc1ccc(C)n1-n1c(C)nc2sc(-c3ccccc3)cc2c1=O`, the cell count in experiment [1] turned out to be 419. For the same compound, the inhibition (as a rule, the drop in the measured response relative to a control, in per cent) was -0.6% (inactive) in experiment [1], -143% (inactive) in experiment [3], -68% (inactive) in experiment [7] and -272% (inactive) in experiment [8]. Further, the inhibition of aggregation in experiment [2] is -8.2% (inactive). Besides, the values for the nuclei count in experiment [2] and in experiment [3] were 85.3% and 109%, respectively. Moreover, the fluorescence slope in experiment [4] was -0.363 (inactive). The NADPH fluorescence slope in experiment [5] was 3.8e-06 (inactive). Further, the slope in experiment [6] is 0.00611 (inactive).
In the case of `O=C1c2ccccc2C(Nc2ccc3c(c2)OCO3)N1Cc1ccc2c(c1)OCO2` (configuration not stated), the cell count in experiment [1] was found to be 529. The inhibition was -8.5% (inactive) in experiment [1], -0.3% (inactive) in experiment [3], -3.95% (inactive) in experiment [7] and 27.2% (inactive) in experiment [8]. For the same compound, the inhibition of aggregation in experiment [2] was -8.3% (inactive). Also, the nuclei count in experiment [2] was 63.8%; in experiment [3], 107%. The fluorescence slope in experiment [4] is -0.398 (inactive). For the same compound, in experiment [5], the NADPH fluorescence slope was -2.6e-05 (inactive). Besides, in experiment [6], the slope was 0.00394 (inactive).
As to `CC(C)COc1ccc(-c2nnn(CC(=O)N3CCCC3)n2)cc1`, the cell count in experiment [1] was determined as 473. For the same compound, the inhibition in experiment [1] was -5.5% (inactive); in experiment [3], 19.6% (inactive); in experiment [7] it was -2.78% (inactive); in experiment [8] it was -17.8% (inactive). In experiment [2], the inhibition of aggregation is -13.3% (inactive). Besides, the nuclei count was determined as 106% in experiment [2] and 109% in experiment [3]. Besides, the fluorescence slope in experiment [4] was -0.564 (inactive). For the same compound, the NADPH fluorescence slope in experiment [5] is -5.5e-05 (inactive). In addition, in experiment [6], the slope is 0.00381 (inactive).
With `COc1ccc(CCNC(=O)CC2COc3ccccc3O2)cc1OC` (configuration not stated), the cell count in experiment [1] amounted to 611. Further, the inhibition in experiment [1] was -7.2% (inactive); in experiment [3], -28.9% (inactive); in experiment [7], 19.4% (inactive); in experiment [8], 20.3% (inactive). The inhibition of aggregation in experiment [2] was 25% (inactive). In addition, the nuclei count in experiment [2] and in experiment [3] was 115% in each case. Moreover, in experiment [4], the fluorescence slope is -0.619 (inactive). Besides, the NADPH fluorescence slope in experiment [5] is 2.1e-05 (inactive). The slope in experiment [6] is 0.00334 (inactive).
On to `COCCOC(=O)C1=C(C)OC(N)=C(C#N)C1c1ccc2c(c1)OCO2` (configuration not stated), for which the cell count in experiment [1] was 468. Also, the inhibition in experiment [1] was -0.5% (inactive); in experiment [3], -87.8% (inactive); in experiment [7] it was 5.43% (inactive); in experiment [8] it was 23.2% (inactive). Besides, the inhibition of aggregation in experiment [2] is 12.6% (inactive). Besides, the nuclei count is 104% in experiment [2] and 110% in experiment [3]. Also, the fluorescence slope in experiment [4] was -0.44 (inactive). The NADPH fluorescence slope in experiment [5] is -3.9e-05 (inactive). Moreover, the slope in experiment [6] is 0.00523 (inactive).
As to `Cc1ccc(CNC(=O)C2CCN(S(=O)(=O)c3cccs3)CC2)o1`, the cell count in experiment [1] came out at 296. For the same compound, the inhibition was -3.4% (inactive) in experiment [1], -23.9% (inactive) in experiment [3], 7.81% (inactive) in experiment [7] and 5.31% (inactive) in experiment [8]. Also, the inhibition of aggregation in experiment [2] was 11.2% (inactive). Besides, the figures for the nuclei count in experiment [2] and in experiment [3] were 76.7% and 103%, respectively. In experiment [4], the fluorescence slope is -0.617 (inactive). Further, the NADPH fluorescence slope in experiment [5] is -3.4e-05 (inactive). Moreover, the slope in experiment [6] is 0.00605 (inactive).
In the case of `Nc1nnc(-c2cn(-c3ccccc3)nc2-c2ccccc2)o1`, the cell count in experiment [1] is 523. The inhibition in experiment [1] is -12.5% (inactive); in experiment [3], -16.3% (inactive); in experiment [7], -22.2% (inactive); in experiment [8], -23.6% (inactive). The inhibition of aggregation in experiment [2] is -7.1% (inactive). Further, the nuclei count in experiment [2] turned out to be 90.3%; in experiment [3], 113%. Moreover, the fluorescence slope in experiment [4] is -0.481 (inactive). Also, the NADPH fluorescence slope in experiment [5] is 1.3e-05 (inactive). Also, in experiment [6], the slope was 0.00498 (inactive).

Source of the values: PubChem BioAssay.
